# Measurements as given in publication PMC4336329 (PLoS ONE, 2015).
# About 14,000 (4.5%) of roughly 310,000 compounds showed an effect of 50% or more. The effect is printed as a negative number. Only a selection was taken, and strong results are over-represented in it overall.
# Target: human ether-à-go-go-related gene (hERG) potassium channel (human, UniProt Q12809)
# Assay: primary screen, population patch clamp on CHO cells stably expressing hERG; higher = less effect of the substance
# Procedure: Briefly, Chinese hamster ovary (CHO) cells stably expressing the hERG channel were dislodged from tissue culture flasks and dispensed into PPC plates. […] During the recording, background leak currents were estimated by a 100 ms step to -80 mV from an initial holding potential of -70 mV and subtracted from the subsequent current measurement. The campaign was conducted in two phases using slight differences in recording protocol. In the first phase, the initial voltage pulse used a 100 ms step to -30 mV from a holding potential of -70 mV, a 2 s conditioning step to +25 mV, and a 2 s test step to -30 mV. During the second phase of the screen, the potential during the conditioning step was raised to +45 mV. In both phases of the campaign, a secondary voltage pulse was applied using the same parameters as the second phase initial pulse. The initial and secondary pulses were applied in the absence of compound, and upon application of 1 μM and 10 μM test concentrations. […]
# 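Further: peak tail current of the secondary pulse compared with the same well before compound.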
# Chain of human ether-à-go-go-related gene (hERG) potassium channel (Q12809 whole entry, looked up): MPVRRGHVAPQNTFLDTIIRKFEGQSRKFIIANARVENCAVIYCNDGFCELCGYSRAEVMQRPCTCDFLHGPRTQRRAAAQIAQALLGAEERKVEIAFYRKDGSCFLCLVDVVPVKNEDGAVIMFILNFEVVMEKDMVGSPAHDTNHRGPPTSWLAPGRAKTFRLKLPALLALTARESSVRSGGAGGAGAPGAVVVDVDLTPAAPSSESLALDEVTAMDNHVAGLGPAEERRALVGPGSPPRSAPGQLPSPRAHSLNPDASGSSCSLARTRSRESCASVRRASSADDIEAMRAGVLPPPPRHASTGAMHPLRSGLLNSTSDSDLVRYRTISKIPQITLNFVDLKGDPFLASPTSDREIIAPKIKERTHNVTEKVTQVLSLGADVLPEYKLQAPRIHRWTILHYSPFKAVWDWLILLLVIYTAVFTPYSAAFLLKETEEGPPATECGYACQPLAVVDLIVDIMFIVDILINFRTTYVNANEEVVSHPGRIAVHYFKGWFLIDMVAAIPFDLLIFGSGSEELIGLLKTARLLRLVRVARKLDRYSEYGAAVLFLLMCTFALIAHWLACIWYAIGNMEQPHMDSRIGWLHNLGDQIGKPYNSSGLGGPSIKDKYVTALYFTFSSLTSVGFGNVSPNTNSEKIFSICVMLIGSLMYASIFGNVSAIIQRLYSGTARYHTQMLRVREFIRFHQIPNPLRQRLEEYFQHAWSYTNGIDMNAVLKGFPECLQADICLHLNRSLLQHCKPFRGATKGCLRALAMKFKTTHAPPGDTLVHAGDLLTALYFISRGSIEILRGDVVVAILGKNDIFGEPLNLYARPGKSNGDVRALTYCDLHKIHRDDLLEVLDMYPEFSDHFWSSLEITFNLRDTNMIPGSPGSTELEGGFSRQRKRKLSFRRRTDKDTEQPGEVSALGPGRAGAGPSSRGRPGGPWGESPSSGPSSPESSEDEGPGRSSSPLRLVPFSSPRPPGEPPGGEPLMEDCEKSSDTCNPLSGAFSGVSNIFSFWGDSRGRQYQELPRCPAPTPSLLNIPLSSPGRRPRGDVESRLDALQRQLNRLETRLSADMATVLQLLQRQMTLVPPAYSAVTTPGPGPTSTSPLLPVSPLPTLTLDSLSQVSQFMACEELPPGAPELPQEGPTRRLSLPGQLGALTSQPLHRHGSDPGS
row,SMILES,"hERG current change (%, negative = inhibition) at 10uM"
1,CCCn1c(NC(=O)CCS(=O)(=O)c2ccc(C)cc2)nc2ccccc21,-24.2%
2,CN(C)C(C)(C)/C=C/C(O)(c1ccccc1)c1ccccc1,-36.6%
3,Oc1ccc(/C=N/NP(=S)(c2ccccc2)c2ccccc2)cc1,-3.89%
4,O=C1CC(c2ccccc2)CC(O)=C1C=NCCN1CCN(C(=S)Nc2cccc(Cl)c2)CC1 (stereo not drawn),-39.4%
5,CCN(CC)C(=O)C1CCCN(Cc2sccc2C)C1 (stereo not drawn),11.6%
6,CNCC(=O)Nc1ccc(Cl)c(C(F)(F)F)c1,17.6%
7,O=C(NCC(O)COc1ccc([N+](=O)[O-])cc1)Nc1ccccc1 (stereo not drawn),-49.4%
8,OCC1CCCN(C2CCN(Cc3nc(Cc4cccc(C(F)(F)F)c4)no3)CC2)C1 (stereo not drawn),-74.1%
9,CCCCc1nnc(NC(=O)CSc2nc(O)c(-c3ccccc3)c(=O)[nH]2)s1,1.48%
10,O=C(COc1ccc(Cl)cc1)Nc1cccc(-c2ccc3nncn3n2)c1,-51.9%
11,Cc1cc(NC(=O)CCC(=O)N(CC(=O)NC2CCCC2)c2ccc(Cl)cc2)no1,-16.7%
12,CCOc1ccc(NCc2nnc(SCC(=O)Nc3cc(C)on3)n2-c2ccc(OC)cc2)cc1,-4.02%
13,CCCCN(Cc1ccccc1)C(=O)C1CCN(Cc2sccc2C)CC1.O=C(O)C(=O)O,-68.3%
14,CC1Cc2ccccc2N1C(=O)COC(=O)Cc1ccc(F)cc1 (stereo not drawn),-13.9%
15,Cc1nonc1OCCNCCNc1ccc([N+](=O)[O-])cc1Cl,-49.7%
16,O=C(CN1C(=O)NC2(CCCC2)C1=O)N1CCN(c2cccc(C(F)(F)F)c2)CC1,-24.5%
17,c1ccc(Nc2ncnc3sc4c(c23)CCC4)cc1,0.132%
18,COc1ccccc1NC(=O)COC(=O)c1cc([N+](=O)[O-])ccc1N1CCCC1,-0.76%
19,CCOc1ccc(N2CC(C(=O)N3CCCc4ccccc43)CC2=O)cc1 (stereo not drawn),-62.6%
20,Cc1cnc(-c2nnc(N(C)C(=O)C3CCCO3)s2)cn1 (stereo not drawn),2.91%
21,CCc1cc(=O)oc2cc(C)cc(OC(C)C(=O)NCc3cccnc3)c12 (stereo not drawn),-32.9%

row,SMILES,"hERG current change (%, negative = inhibition) at 10uM"
1,COc1ccc(CCN2CCCC(CN(C)Cc3cccc(OC)c3)C2)cc1 (stereo not drawn),-60.6%
2,CCCCn1c(N)c(N(CCOC)C(=O)c2nn(CC)c(=O)c3ccccc23)c(=O)[nH]c1=O,6.82%
3,O=c1c(-c2ccnn2-c2ccc(F)cc2)cnc2n1CCS2,19.9%
4,CN1CCN(C(=O)CSc2ccc(Cl)cc2)CC1,6.35%
5,COc1cccc(OCC(O)CN2CCN(c3ccc(Cl)cc3)CC2)c1 (stereo not drawn),-71.9%
6,O=C1c2ccccc2S(=O)(=O)c2cc(C(=O)N3CCCC3)ccc21,-1.93%
7,COc1ccc(Cc2nnc(N)s2)cc1,15.3%
8,COc1ccccc1N1CCN(C2CCN(C(=O)c3cccc(F)c3)CC2)CC1.O=C(O)C(=O)O,-33.1%
9,COc1ccc(CN2CCN(C(=O)COc3ccc4ccccc4c3)CC2)c(OC)c1,-52.6%
10,O=c1[nH]c(CN2CCN(S(=O)(=O)c3ccc(Cl)cc3)CC2)nc2cc(Cl)ccc12,-11.8%
11,Cc1cccc(C)c1NC(=S)N(CCN(C)C)C(C)c1cccnc1 (stereo not drawn),-9.34%
12,Cc1cc(C)cc(NC(=O)CN2C(=O)C3CC=CCC3C2=O)c1 (stereo not drawn),4.39%
13,O=C(c1ccc(-c2ccc([N+](=O)[O-])cc2)o1)N1CCCCCCC1,-22.7%
14,Cc1ccc(S(=O)(=O)NC2CCCC2)cc1C,-9.68%
15,O=C(Nc1cccc(F)c1)Nc1ccnn1C1CCN(C(=O)c2ccccn2)CC1,14.2%
16,O=C(NCCCN1CCCC1=O)c1csc2ccccc12,-28.2%
17,CCC(Cc1ccccc1)NC(=O)CCc1ccccc1 (stereo not drawn),13.5%
18,CC(C)CCOP(N)(=O)Oc1ccccc1 (stereo not drawn),9.05%
19,Cn1c(N)c(C(=O)COc2ccc(Cl)cc2Cl)c(=O)n(C)c1=O,2.07%
20,O=C(CSc1nc2ccccc2c(=O)n1Cc1ccc(F)cc1)NCc1cccs1,-14%
21,COc1cc(OC)cc(C(=O)NCC2CCCN(Cc3cccc(C(C)=O)c3)C2)c1 (stereo not drawn),-25.3%
